For part of these data: Results with a measured potency or affinity are listed apart.
How the values were obtained:
Design in all cases: scale not given: direction of the effect not stated beside the values
[1] = target: Protein translocase subunit SecA (Escherichia coli (strain K12)) (UniProt P10408); assay: Assay to Identify E. coli SecA ATPase Inhibitors; type: functional; settings: 30 µM
[2] = target: T1, Ubiquitin-activating enzyme e1, putative (Leishmania donovani (strain BPK282A1)) (UniProt E9BSI1); assay: Leishmania donovani Ubiquitin Activating Enzyme (LdE1); type: functional; settings: 30 µM
T1 sequence (whole entry): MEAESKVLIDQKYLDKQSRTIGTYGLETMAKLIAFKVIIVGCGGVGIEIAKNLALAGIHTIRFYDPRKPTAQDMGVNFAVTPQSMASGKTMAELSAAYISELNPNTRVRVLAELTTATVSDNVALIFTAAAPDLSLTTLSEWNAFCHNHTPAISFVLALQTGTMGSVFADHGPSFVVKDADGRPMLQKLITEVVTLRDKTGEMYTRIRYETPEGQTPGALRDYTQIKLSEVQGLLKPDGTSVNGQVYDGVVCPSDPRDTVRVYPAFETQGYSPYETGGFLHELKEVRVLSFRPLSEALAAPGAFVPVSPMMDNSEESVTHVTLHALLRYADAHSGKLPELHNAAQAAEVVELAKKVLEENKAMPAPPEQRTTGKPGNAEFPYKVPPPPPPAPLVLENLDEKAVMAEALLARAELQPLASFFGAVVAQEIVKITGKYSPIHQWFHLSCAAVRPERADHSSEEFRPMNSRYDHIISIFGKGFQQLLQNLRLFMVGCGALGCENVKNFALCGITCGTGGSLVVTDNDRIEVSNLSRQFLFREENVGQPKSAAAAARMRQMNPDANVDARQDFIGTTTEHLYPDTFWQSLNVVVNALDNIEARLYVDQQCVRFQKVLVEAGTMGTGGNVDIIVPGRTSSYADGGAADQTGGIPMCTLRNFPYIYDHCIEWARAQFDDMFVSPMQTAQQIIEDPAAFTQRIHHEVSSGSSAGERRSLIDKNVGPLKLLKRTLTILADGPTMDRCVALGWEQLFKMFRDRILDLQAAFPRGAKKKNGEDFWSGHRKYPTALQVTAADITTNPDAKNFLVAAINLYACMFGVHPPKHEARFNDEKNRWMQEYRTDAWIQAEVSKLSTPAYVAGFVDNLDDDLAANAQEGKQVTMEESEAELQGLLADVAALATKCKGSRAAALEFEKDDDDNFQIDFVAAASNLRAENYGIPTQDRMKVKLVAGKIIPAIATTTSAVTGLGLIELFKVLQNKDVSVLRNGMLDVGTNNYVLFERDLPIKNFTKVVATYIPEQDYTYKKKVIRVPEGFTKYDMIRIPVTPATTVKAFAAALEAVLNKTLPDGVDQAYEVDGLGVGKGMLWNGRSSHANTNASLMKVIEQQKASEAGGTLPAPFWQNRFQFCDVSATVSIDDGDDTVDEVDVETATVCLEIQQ

[3] = target: AMP-activated protein kinase, AMPK (Homo sapiens) (UniProt P54646+O43741+P54619+Q9UGJ0+Q9Y478+Q13131+Q9UGI9); assay: AMP-dependent Kinase enzyme assay. An in vitro enzyme assay that detects ADP turnover that is directly proportional to AMPK activity. This uses naive AMPK that is activated during the assay with MK-8722; type: functional; settings: 30 µM
[4] = target: Sialic acid-binding Ig-like lectin 9 (Homo sapiens) (UniProt Q9Y336); assay: Hs-Siglec9 ALPHAscreen SOP 20170721; settings: 10 µM
Chain of Sialic acid-binding Ig-like lectin 9 (Homo sapiens) (Q9Y336 whole entry): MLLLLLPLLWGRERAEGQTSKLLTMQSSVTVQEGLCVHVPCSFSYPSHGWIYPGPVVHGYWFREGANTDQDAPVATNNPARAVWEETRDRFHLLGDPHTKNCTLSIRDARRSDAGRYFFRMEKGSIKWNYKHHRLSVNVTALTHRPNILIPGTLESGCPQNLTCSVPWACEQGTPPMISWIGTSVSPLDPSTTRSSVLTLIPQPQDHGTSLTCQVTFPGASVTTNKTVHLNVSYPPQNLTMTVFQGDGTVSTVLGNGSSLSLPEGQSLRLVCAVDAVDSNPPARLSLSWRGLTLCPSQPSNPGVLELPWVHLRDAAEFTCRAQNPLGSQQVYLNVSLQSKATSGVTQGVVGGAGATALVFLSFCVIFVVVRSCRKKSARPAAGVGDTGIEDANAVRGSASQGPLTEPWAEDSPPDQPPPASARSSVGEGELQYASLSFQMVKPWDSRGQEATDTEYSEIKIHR

Trypanosoma cruzi = assay: Trypanosoma cruzi phosphomannomutase and mannose-1-phosphate guanylyltransferase assay; type: functional; settings: 10 µM
[5] = target: T2, Arginase-2, mitochondrial (Homo sapiens) (UniProt P78540); assay: in vitro enzyme assay to detect the production of urea directly proportional to the activity of Arginase II; type: functional; settings: 33.3 µM; note: in the data most compounds retested in dose-response had high values
T2 sequence (whole entry): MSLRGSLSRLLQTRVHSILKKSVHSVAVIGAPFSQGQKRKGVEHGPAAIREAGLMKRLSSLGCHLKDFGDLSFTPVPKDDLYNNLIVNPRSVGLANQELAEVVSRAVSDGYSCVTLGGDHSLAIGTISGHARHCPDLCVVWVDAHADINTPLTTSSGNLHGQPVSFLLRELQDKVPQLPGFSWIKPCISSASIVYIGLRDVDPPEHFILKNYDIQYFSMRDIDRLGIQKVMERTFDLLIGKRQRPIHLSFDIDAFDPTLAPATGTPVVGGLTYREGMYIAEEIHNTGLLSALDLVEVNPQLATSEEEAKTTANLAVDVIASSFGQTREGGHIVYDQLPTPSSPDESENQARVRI

[6] = target: T3, Proteasome subunit beta (Trypanosoma cruzi) (UniProt O96673); assay: Trypanosoma cruzi proteasome chymotrypsin-like activity (TcProtChymo) assay.; note: in the data most compounds retested in dose-response had high values; type: functional; settings: 9.37 µM
T3 sequence (whole entry): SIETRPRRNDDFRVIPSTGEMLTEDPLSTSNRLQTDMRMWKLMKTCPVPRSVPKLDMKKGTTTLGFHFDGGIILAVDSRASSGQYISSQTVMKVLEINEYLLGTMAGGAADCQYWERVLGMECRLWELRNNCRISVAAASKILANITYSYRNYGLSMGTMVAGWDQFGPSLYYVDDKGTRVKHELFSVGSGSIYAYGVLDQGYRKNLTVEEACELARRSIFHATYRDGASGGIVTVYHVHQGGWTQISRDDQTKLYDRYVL

Homo sapiens = species: Homo sapiens; assay: To identify inhibition of the IFN signalling (Jak-Stat) pathway via expression of an eGFP reporter gene under the control of an IFN-stimulated response element (ISRE) containing MxA promoter.; type: functional; settings: 30 µM
[7] = target: T4, Tyrosyl-tRNA synthetase, putative (Trypanosoma cruzi (strain CL Brener)) (UniProt Q4DSP6); assay: Trypanosoma cruzi tyrosyl tRNA synthetase (TcYRS) _High Tyrosine SOP; type: functional; settings: 30 µM; note: in the data most compounds retested in dose-response had high values
T4 sequence (whole entry): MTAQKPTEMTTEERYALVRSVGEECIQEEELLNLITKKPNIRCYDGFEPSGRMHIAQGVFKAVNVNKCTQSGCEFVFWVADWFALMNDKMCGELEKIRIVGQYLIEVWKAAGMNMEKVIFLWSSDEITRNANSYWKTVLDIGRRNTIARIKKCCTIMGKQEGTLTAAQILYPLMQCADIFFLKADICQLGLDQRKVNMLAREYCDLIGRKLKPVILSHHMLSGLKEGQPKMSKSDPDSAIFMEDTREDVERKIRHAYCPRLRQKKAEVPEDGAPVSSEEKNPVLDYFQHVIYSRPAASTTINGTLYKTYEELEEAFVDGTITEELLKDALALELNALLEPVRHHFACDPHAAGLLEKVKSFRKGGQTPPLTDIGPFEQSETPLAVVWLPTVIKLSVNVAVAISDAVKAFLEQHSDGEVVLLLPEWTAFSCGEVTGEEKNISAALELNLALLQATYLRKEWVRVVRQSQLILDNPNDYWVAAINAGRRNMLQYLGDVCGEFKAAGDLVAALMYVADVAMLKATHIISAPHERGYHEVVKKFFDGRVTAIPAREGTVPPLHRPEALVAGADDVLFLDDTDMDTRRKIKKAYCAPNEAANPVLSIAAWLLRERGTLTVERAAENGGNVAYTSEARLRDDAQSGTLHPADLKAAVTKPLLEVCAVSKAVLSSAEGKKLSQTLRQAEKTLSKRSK

[8] = target: T4, Tyrosyl-tRNA synthetase, putative (Trypanosoma cruzi (strain CL Brener)); assay: Trypanosoma cruzi tyrosyl tRNA synthetase (TcYRS) SOP; type: functional; settings: 30 µM
[9] = target: Chromo domain-containing protein 1 (Saccharomyces cerevisiae (strain ATCC 204508 / S288c) (Baker's yeast)) (UniProt P32657); assay: ScCHD-1 Enzyme Inhibition Assay; type: functional; settings: 30 µM; note: in the data most compounds retested in dose-response had high values
Chain of Chromo domain-containing protein 1 (Saccharomyces cerevisiae (strain ATCC 204508 / S288c) (Baker's yeast)) (P32657 whole entry, the tested form may be a part): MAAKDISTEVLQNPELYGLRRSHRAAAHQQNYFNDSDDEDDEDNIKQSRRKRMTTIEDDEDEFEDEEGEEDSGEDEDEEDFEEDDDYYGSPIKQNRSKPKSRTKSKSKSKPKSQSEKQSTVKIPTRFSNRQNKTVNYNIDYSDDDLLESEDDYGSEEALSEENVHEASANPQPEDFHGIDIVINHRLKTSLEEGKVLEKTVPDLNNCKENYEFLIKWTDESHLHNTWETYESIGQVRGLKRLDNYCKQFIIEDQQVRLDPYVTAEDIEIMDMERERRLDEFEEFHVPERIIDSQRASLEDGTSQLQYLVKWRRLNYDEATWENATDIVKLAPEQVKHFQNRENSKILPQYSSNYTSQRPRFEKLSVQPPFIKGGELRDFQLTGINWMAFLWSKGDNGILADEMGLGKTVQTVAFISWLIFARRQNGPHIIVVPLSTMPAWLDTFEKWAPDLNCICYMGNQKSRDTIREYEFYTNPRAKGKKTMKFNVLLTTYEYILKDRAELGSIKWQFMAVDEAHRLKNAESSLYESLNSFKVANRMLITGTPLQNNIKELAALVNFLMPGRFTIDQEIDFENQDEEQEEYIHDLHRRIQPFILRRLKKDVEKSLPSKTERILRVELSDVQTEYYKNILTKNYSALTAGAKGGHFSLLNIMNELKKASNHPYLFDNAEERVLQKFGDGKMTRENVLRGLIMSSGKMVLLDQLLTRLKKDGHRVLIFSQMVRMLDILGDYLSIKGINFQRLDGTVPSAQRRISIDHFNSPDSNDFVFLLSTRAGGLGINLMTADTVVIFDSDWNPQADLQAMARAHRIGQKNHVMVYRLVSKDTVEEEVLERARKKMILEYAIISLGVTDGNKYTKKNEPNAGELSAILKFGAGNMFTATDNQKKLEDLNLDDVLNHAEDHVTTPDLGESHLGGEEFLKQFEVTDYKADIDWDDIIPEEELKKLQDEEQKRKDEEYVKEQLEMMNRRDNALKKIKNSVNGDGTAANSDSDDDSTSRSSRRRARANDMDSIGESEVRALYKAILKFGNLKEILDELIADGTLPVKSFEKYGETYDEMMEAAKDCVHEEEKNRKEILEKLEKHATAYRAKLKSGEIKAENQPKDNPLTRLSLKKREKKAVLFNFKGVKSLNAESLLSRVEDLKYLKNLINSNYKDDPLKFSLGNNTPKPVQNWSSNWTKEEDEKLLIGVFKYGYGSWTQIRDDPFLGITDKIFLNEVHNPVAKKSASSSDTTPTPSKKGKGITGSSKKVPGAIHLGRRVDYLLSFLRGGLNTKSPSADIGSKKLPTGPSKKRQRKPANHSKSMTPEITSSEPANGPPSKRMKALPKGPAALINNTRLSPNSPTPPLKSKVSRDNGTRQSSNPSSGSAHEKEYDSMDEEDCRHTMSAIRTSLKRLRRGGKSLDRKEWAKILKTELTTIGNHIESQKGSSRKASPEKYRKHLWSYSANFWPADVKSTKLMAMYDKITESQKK

Chain of Protein translocase subunit SecA (Escherichia coli (strain K12)) (P10408 whole entry): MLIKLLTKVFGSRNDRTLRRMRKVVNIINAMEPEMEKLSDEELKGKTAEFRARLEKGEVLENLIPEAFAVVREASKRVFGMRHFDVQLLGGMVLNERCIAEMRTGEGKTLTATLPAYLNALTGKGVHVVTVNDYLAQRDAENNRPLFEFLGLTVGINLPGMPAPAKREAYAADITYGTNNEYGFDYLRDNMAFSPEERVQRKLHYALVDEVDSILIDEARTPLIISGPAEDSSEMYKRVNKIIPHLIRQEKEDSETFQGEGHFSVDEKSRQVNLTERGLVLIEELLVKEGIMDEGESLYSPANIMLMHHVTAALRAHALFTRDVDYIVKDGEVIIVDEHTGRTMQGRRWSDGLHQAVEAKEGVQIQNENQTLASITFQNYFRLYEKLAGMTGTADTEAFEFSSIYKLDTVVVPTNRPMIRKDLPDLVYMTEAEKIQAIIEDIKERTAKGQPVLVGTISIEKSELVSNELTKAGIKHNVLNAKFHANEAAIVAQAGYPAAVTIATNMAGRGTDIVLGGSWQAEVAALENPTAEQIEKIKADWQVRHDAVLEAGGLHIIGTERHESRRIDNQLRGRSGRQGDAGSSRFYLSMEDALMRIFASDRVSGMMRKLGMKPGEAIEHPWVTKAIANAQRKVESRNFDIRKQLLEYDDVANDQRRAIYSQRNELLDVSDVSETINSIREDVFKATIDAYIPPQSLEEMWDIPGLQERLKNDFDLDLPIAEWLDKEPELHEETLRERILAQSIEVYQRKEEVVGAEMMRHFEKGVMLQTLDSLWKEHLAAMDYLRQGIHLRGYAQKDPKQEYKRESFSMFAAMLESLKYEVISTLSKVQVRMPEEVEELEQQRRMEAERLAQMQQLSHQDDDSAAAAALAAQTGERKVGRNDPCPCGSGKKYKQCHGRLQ

Row | Structure (SMILES) | Percent Effect [1] | Percent Effect [2] | Percent Effect [3] | Percent Effect [4] | Percent Effect (Trypanosoma cruzi) | Percent Effect [5] | Percent Effect [6] | Percent Effect (Homo sapiens) | Percent Effect [7] | Percent Effect [8] | Percent Effect [9]
1 | Cc1cc(C(=O)NCCN2CCCC(C)C2)nn1C (centres undefined) | -4.5% | 5.2% | -3.57% | -8.23% | -0.187% | 0% | 0.169% | 27.8% | 3.88% | 7.32% | -0.528%
2 | CC(C)c1noc(CN2CCC3(CCCO3)CCC2=O)n1 (centres undefined) | -8.4% | 2.67% | 0.336% | -1.54% | -3.8% | -0.521% | 2.27% | 25.6% | 1.64% | 6.17% | -6.74%
3 | CCN1CC(C(=O)NCc2ccnc(-n3ccnc3C)c2)CC1=O (centres undefined) | -2.69% | 0% | -12.9% | -7.63% | 0% | -3.18% | 3.02% | 20.3% | -1.07% | -2.5% | -4.95%
4 | O=C([C@H]1C[C@H]2OCC[C@H]2N(C(=O)c2ccncc2)C1)N1CCCCO1 | -6.09% | 16% | -5.71% | -0.495% | 6.56% | -43.9% | 6.33% | -5.77% | 4.17% | 5% | -6.72%
5 | Cc1cc(C)n(CC2CCCN2CCCS(=O)(=O)N(C)C)n1 (centres undefined) | -1.98% | 16.2% | -6.22% | 14% | 5.99% | 11.9% | 13.6% | 8.21% | 4.76% | 19.5% | -4.54%
6 | Cc1cc(C)n(C2CN(CC(=O)NCC(C)(C)N3CCOCC3)C2)n1 | -1.83% | 8.86% | 2.81% | 2.3% | -1.13% | -0.645% | 8.92% | 20.1% | 5.21% | 15.2% | -7.96%
7 | Cc1csc(N2CCN(Cc3cnc(C)s3)CC2C)n1 (centres undefined) | -4.06% | 5.48% | 3.55% | -0.927% | 2.94% | 1.36% | 11.2% | 52.1% | 5.38% | 17.5% | -2.04%
8 | Cc1nc(CN2CCOCC3(CCN(c4cccnc4)CC3)C2)cs1 | -4.45% | 5.41% | 0.402% | -0.618% | -2.34% | 2.08% | 14.4% | 4.77% | 3.96% | 11% | 3.31%
9 | CCN(CC)C(CNC(=O)c1ccc(S(C)(=O)=O)cc1)c1ccco1 (centres undefined) | -2.81% | 2.7% | 6.63% | -6.01% | 3.91% | -2.5% | 14.8% | 8.16% | 8.91% | 11% | 3.77%

— ChEMBL document CHEMBL3988442, “University of Dundee, Small-Polar-MMV Screening Library” (2021)
